Assay [1] can be described thus: rapamycin-like changes in RPL19A-GFP expression – cell-based, S. cerevisiae, multiplex flow cytometry, primary screen (AID 1862; in the data active means percent of DMSO control GFP below about 86%;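 further: lower values mimic rapamycin by blocking the RPL19A rise seen in DMSO cells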). The conditions noted are these: S. cerevisiae RPL19A-GFP strain, flow cytometry fluorescence, 3 h; at 10 µM; stronger effect = lower value.
Assay [2] in a line: TOR pathway RTG branch CIT2 reporter changes – S. cerevisiae, GFP fusion, multiplex flow cytometry, primary screen (AID 1870;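 active means percent response above a set limit, the screen-wide mean plus 3 SD, cut at about 130% in these data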;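 further: barcoded CIT2-GFP strain pooled with four other GFP strains with rapamycin as positive control; median GFP fluorescence per well over plate mean of DMSO wells so 100% = DMSO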). The conditions noted are these: S. cerevisiae CIT2-GFP expression, 3 h, at 10 µM, stronger effect = higher value. Background: A flow cytometer gives signals particle by particle.
Assay [3] in a line: TOR pathway LAP4-GFP level changes – S. cerevisiae, multiplex flow cytometry, primary screen (AID 1873;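 active means GFP signal, as percent of the solvent control, above the screen mean plus 3 SD, about 149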). The conditions noted are these: S. cerevisiae LAP4-GFP expression, 3 h, at 10 µM, stronger effect = higher value.
Assay [4] in a line: yeast AGP1-GFP level changes, GLN3 branch – cell-based, multiplex flow cytometry, S. cerevisiae, primary screen (AID 1887;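 active means GFP signal above the screen-wide mean plus 3 SD, that is over about 124.5% of the solvent control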;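 further: AGP1-GFP fusion strain of S. cerevisiae within a five-strain barcoded multiplex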). The conditions noted are these: 3 h, at 10 µM, stronger effect = higher value.
Assay [5] in a line: reduced mouse 2C T cell binding to pMHC/ICAM-1 vesicles – MLPCN validation set, flow cytometry, LFA-1/ICAM-1 modulator project, pilot screen (AID 2523;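 active means response below a set limit, under 55% cells CD8-positive and vesicle-bound, and CD8 cells' 90th-percentile brightness under 279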;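 on vesicle binding response: mean PE anti-B7-1 fluorescence of CD8+ cells relative to row control; 100% = QL9-loaded vesicles with DMSO vehicle in the same plate row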). The conditions noted are these: 2C mouse CD8+ T cells, at 7 µM, stronger effect = lower value; double positive events: measured here: CD8+/vesicle+ event percentage.
The target in assay [6] is Integrin beta-1 (Homo sapiens) + Integrin alpha-4 (Homo sapiens) (UniProt P13612+P05556). In words: alpha4beta1 integrin LIBS antibody binding reduction – U937 cells, HUTS-21 mAb, flow cytometry, validation set, VLA-4 allosteric modulator project, pilot screen (AID 2674;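 active means inhibition above 50%, about 3 SD of the validation set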;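 further: antibody binding induced by the VLA-4 ligand LDV present at three times its Kd; 0% = LDV ligand with antibody and no compound and 100% = antibody without LDV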). The conditions noted are these: HUTS-21 LIBS mAb binding, at 6.7 µM, stronger effect = higher value, binding induced by LDV ligand.

Assay [7] in a line: calorie-restriction mimetic ROS inhibitors, yeast – validation compound set, pilot screen (AID 2706;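 active means superoxide response below 65% of plate, a cut near 3 SD across the whole screen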;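 further: yeast exposed to compound for one week at 30 degrees C before staining; 100% = mean of all compound wells on the same plate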). The conditions noted are these: S. cerevisiae aging, superoxide DHE fluorescence; at 10 µM, stronger effect = lower value.
Assay [8] concerns the target Beta-adrenergic receptor kinase 1 (Homo sapiens) (UniProt P25098). In words: GRK2 binders displacing RNA aptamer, biochemical, validation, human GRK2, bead flow cytometry (AID 488806;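 active means aptamer binding inhibition above 30%, about 3 SD of noise from non-fluorescent compounds; inactive means inhibition at or below 30%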). The conditions noted are these: bead-bound GRK2, FAM-aptamer displacement, at 10 µM, stronger effect = higher value.
The target of assay [9] is Beta-2 adrenergic receptor (Homo sapiens) (UniProt P07550). In words: agonist-induced loss of surface beta2AR – cell-based, FAP fluorogen, flow cytometry, validation set, pilot screen (AID 504459;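 active means percent response above 42, roughly 3 SD of non-fluorescent test compounds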;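 further: agonist-driven loss of surface beta2AR via internalization measured by FAP dye flow cytometry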). The conditions noted are these: Am2.2-beta2AR cells, at 10 µM, stronger effect = higher value.
The target of assay [10] is AP-2 complex subunit beta (Homo sapiens) (UniProt P63010). Put plainly: beta-arrestin/AP2 interaction blockers – biochemical, validation set, GST-AP2 beads, flow cytometry, pilot screen (AID 504541;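 active means inhibition above 54%, about 3 SD of non-fluorescent compounds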;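 further: AP2 carries R879A mutation and is captured from E. coli lysate; bead-bound FITC arrestin peptide fluorescence measuring arrestin peptide binding to AP2; 0% = DMSO wells and 100% = excess unlabeled arrestin peptide control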). The conditions noted are these: FITC arrestin peptide, at 10 µM, stronger effect = higher value, AP2 beta2 appendage fragment, R879A mutant.
Assay [11] can be described thus: cytosolic pH regulators acting via V-ATPase – S. cerevisiae, pHLuorin, HTS validation (AID 504600; in the data active means response above about 15%;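 further: plate controls were DMSO for no effect and reference compound for full effect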). The conditions noted are these: V-ATPase proton transport, at 10 µM, stronger effect = higher value.
In assay [12] the test system is anti-desmoglein-3 scFv antibody binding to human DSG3. Put plainly: blockers of pathogenic pemphigus antibody–desmoglein-3 binding – biochemical, validation compound set, bead-based, flow cytometry, pilot screen (AID 588368).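 Further: signal is the median channel fluorescence of bead-bound GFP antibody.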 The conditions noted are these: Protein G beads, DSG3-Fc, scFv-GFP binding, at 10 µM, stronger effect = lower value.
Assay [13] in a line: Nile Red efflux blockade in pump-expressing yeast – validation compound set, multiplex, phenotypic, pilot screen (AID 588506;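 active means efflux inhibition above 0.42, the validation set average plus 4 SD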;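 further: Nile Red retained in cells so higher fluorescence means more efflux inhibition; 0 = negative control wells and 1 = enniatin B 25 µM full block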). The conditions noted are these: S. cerevisiae pump-expressing triplex, Nile Red efflux flow cytometry; at 10 µM; stronger effect = higher value; the pumps come from Candida albicans.
Assay [14] deals with ATP-binding cassette sub-family B member 6 (Homo sapiens) (UniProt Q9NP58). In words: blockers of ABCB6-driven porphyrin uptake – K562-ABCB6 cells, flow cytometry, validation set, pilot screen (AID 588550;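 active means inhibition above the screen-wide mean plus 3 SD, about 51%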;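 further: 0% = DMSO wells and 100% = benzethonium chloride 70 µM positive control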). The conditions noted are these: K562-ABCB6 porphyrin accumulation, 1 h, at 10 µM, stronger effect = higher value.
Assay [15] can be described thus: AML differentiation inducers, ER-HoxA9 marrow cells – cell-based, GFP/MAC1 double positive, flow cytometry, validation set, primary screen (AID 588685;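 active means differentiation response of at least 50%, scaled between solvent and reference control, from cells with both markers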;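 further: compound exposure lasts four days before antibody staining and flow analysis; 0% = DMSO wells and 100% = 5 µM fulvestrant positive control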). The conditions noted are these: stronger effect = higher value, normalized: vehicle 0, fulvestrant 100.
A short description of assay [16]: TOR pathway GLN3 branch reporter MEP2-GFP changes – S. cerevisiae, multiplex flow cytometry, primary screen (AID 1867;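 active means GFP response, as percent of the DMSO control, above the screen-wide mean plus 3 SD, about 139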;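 further: median GFP channel fluorescence of barcode-gated MEP2-GFP cells measured by flow cytometry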). The conditions noted are these: S. cerevisiae MEP2-GFP strain, 3 h, at 10 µM, stronger effect = higher value, 100% means same as DMSO wells.

The text below walks through data of PubChem BioAssay.

Structures are written as SMILES. Inconclusive results are not listed. Active and inactive are the calls of the source.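 How the source made its calls, unless noted: active means binding below the plate cutoff, the plate median minus 3 SD, with a reading above zero; inconclusive means below the plate cutoff but reading exactly zero; inactive means the rest.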

Sequence of Integrin beta-1 (Homo sapiens) + Integrin alpha-4 (Homo sapiens) (P05556 whole entry, looked up): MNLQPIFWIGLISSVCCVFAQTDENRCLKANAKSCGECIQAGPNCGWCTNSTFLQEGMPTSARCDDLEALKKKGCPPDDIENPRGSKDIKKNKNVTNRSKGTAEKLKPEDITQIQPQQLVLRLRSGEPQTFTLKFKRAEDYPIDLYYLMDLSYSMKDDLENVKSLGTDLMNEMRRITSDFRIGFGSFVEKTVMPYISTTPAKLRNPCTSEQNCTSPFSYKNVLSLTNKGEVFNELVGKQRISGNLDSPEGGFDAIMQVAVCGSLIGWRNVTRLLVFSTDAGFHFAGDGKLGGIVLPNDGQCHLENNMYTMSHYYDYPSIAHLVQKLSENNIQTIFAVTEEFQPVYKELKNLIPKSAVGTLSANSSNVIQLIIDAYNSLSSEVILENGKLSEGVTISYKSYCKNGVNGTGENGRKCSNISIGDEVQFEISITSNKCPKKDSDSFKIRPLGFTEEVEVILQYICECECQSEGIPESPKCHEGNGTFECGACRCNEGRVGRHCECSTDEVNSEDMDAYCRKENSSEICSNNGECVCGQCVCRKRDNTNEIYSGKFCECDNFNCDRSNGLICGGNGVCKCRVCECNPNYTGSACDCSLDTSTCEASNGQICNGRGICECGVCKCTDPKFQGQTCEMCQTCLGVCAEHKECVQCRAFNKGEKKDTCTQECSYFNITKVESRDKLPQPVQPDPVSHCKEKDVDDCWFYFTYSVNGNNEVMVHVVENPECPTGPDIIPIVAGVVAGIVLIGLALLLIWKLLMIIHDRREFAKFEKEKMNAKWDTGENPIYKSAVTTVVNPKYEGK
Sequence of Integrin beta-1 (Homo sapiens) + Integrin alpha-4 (Homo sapiens) (P13612 whole entry, looked up): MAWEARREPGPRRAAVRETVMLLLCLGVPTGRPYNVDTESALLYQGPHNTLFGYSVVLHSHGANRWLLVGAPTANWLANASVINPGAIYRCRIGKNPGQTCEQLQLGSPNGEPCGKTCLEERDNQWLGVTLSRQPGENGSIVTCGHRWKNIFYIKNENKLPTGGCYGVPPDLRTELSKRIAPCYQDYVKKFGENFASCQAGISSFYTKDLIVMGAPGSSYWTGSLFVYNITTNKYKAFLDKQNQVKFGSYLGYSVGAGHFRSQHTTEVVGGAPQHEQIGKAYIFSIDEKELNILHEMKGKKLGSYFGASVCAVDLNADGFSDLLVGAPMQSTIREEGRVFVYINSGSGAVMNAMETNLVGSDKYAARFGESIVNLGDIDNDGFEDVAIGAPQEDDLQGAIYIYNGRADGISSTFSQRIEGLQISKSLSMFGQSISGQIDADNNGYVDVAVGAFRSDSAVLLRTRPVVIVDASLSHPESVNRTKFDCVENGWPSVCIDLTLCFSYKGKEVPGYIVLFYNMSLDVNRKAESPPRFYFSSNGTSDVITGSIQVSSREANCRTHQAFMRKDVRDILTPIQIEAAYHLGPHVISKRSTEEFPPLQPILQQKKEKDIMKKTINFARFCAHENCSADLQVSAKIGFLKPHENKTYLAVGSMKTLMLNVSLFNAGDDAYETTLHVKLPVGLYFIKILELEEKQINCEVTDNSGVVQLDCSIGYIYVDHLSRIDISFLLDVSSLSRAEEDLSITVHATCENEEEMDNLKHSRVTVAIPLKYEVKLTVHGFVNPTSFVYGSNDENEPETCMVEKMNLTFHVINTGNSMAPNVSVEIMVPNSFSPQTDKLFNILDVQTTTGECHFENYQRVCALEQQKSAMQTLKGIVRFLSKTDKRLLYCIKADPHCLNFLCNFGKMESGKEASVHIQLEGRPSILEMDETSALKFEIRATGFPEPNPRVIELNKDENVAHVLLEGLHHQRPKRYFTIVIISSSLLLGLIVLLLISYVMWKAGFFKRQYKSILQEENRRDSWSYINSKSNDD
Sequence of AP-2 complex subunit beta (Homo sapiens) (P63010 whole entry, looked up, the tested form may be a part, one chain of several): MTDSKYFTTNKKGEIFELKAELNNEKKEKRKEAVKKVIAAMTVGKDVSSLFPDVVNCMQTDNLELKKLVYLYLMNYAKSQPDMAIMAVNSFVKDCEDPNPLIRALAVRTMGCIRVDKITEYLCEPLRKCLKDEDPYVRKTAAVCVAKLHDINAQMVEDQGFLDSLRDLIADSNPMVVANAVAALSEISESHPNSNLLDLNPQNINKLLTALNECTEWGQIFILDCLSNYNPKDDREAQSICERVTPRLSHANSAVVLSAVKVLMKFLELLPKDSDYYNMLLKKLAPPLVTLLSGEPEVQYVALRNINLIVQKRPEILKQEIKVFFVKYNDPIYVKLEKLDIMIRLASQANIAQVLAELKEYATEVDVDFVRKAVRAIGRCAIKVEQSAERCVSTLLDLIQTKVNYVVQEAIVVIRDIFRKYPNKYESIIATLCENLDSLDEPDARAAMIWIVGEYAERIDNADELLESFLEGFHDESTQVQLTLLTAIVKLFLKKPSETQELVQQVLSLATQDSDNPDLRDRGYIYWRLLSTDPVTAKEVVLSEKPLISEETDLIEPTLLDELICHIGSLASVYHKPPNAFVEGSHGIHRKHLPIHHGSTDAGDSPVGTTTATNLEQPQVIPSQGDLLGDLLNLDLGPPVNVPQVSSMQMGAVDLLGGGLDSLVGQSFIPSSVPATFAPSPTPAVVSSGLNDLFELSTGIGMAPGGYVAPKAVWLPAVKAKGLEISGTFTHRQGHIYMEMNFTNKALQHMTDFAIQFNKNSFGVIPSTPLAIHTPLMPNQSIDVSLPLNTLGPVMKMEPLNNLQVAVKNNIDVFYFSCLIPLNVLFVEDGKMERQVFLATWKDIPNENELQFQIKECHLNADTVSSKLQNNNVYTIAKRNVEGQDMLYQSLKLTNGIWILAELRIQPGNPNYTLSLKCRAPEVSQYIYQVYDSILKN
Sequence of Beta-2 adrenergic receptor (Homo sapiens) (P07550 whole entry, looked up): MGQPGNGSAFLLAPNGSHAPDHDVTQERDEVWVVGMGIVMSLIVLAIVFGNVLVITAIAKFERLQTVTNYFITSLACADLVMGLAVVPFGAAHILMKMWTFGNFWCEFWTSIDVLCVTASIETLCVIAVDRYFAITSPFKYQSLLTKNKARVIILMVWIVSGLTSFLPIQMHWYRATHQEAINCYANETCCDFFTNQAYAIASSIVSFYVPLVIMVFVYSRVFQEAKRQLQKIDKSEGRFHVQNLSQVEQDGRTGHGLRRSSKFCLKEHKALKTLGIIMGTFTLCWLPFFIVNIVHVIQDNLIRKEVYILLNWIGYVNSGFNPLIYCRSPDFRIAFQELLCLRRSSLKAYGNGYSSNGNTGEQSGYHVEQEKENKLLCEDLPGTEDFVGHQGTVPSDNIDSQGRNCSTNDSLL
Sequence of ATP-binding cassette sub-family B member 6 (Homo sapiens) (Q9NP58 whole entry, looked up): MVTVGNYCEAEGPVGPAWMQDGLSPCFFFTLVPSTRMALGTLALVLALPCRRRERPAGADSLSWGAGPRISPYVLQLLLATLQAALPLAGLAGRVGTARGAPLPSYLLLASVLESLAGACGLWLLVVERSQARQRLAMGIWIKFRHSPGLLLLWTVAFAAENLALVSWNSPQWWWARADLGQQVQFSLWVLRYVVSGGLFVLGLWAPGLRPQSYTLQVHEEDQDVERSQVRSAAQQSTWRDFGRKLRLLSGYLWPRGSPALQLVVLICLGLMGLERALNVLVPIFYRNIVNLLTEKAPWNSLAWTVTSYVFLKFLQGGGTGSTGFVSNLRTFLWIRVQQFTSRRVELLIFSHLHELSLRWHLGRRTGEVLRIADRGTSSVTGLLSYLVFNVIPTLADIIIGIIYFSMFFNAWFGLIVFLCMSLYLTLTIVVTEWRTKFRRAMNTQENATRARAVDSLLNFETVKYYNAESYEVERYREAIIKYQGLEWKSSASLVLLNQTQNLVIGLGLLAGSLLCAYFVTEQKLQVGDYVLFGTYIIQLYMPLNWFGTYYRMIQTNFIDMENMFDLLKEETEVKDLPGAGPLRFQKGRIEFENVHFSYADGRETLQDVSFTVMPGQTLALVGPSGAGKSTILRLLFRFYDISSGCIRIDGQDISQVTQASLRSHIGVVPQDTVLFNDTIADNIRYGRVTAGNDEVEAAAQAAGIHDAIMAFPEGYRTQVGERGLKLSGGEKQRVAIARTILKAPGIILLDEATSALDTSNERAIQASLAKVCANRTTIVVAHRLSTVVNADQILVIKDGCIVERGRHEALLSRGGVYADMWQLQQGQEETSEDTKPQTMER
Sequence of Beta-adrenergic receptor kinase 1 (Homo sapiens) (P25098 whole entry, looked up): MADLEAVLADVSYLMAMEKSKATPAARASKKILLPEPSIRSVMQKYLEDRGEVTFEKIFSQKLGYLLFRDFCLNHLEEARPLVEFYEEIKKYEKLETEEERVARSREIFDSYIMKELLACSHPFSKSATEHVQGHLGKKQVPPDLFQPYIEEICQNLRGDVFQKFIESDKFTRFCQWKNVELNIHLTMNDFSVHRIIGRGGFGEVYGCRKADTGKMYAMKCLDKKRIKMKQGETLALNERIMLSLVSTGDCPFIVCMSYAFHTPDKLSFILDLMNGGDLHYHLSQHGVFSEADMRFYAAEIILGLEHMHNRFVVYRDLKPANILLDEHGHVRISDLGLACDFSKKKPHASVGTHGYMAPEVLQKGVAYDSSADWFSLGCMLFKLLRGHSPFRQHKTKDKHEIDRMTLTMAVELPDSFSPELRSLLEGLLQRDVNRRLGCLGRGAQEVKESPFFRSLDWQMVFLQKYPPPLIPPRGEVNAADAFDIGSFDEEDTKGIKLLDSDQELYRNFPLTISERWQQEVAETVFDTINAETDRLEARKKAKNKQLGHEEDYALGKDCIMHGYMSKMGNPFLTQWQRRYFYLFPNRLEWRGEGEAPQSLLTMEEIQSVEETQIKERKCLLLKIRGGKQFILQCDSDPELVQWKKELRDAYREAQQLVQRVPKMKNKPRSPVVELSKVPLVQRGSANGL

`OCCN(CCO)c1ccc2ccccc2c1`: the percent of DMSO control GFP in [1] was 96.5% (inactive). In [2], the percent response of DMSO control is 99.6% (inactive). In assay [3], the GFP response vs DMSO is 96.5% (inactive). For the same compound, the GFP response, % of DMSO in assay [4] was 98.9% (inactive). In [5], this compound gave a double positive events of 66.7%. For the same compound, in assay [5], the vesicle binding response was 267% (inactive). Also, the figures for the inhibition in [6], in assay [10] and in assay [14] were 0.94% (inactive), -3.97% (inactive) and 10% (inactive), respectively. Also, the superoxide response (% of plate) in assay [7] was 98.1% (inactive). Besides, in assay [8], the aptamer binding inhibition was 2% (inactive). The response in assay [9] was -2.38% (inactive); in assay [11], 4.81% (inactive). Moreover, the binding (% of control) in assay [12] was 103% (inactive). The efflux inhibition (fraction of control) in assay [13] was -0.21 (inactive). Also, the differentiation response in [15] was 5.6% (inactive).
Take `COc1ccc(CCN(C)CC(=O)Nc2cc(C)nc3ccccc23)cc1OC`: the percent of DMSO control GFP in assay [1] is 108% (inactive). Also, the percent response of DMSO control in assay [2] was 104% (inactive). The GFP response vs DMSO in assay [3] was 94% (inactive). Moreover, the GFP response, % of DMSO in assay [4] is 94.9% (inactive). Also, the double positive events in [5] worked out at 71.8%. The vesicle binding response in assay [5] is 193% (inactive). Also, the inhibition in [6] was 10.5% (inactive); in assay [10], -0.03% (inactive); in [14] it was 5% (inactive). In [7], the superoxide response (% of plate) is 103% (inactive). The aptamer binding inhibition in assay [8] was 1% (inactive). The response in [9] was 7.03% (inactive); in [11], -0.15% (inactive). The binding (% of control) in assay [12] was 96.8% (inactive). Also, in assay [13], the efflux inhibition (fraction of control) was 0.05 (inactive). For the same compound, the differentiation response in assay [15] was 5.6% (inactive).
As to `COC(=O)c1ccc(CC(=O)c2ccc(O)cc2O)o1`, the percent of DMSO control GFP in assay [1] is 93.5% (inactive). Further, the results for the GFP response vs DMSO in assay [16] and in [3] were 119% (inactive) and 79.8% (inactive), respectively. The percent response of DMSO control in assay [2] was 91.3% (inactive). In [5], this compound had a double positive events of 72.3%. The vesicle binding response in assay [5] is 248% (inactive). Besides, the inhibition in assay [6] was -32.3% (inactive); in assay [10], 5.21% (inactive); in [14] it was -45% (inactive). The superoxide response (% of plate) in [7] is 93.2% (inactive). Also, the aptamer binding inhibition in [8] was 4% (inactive). The response was 7.39% (inactive) in assay [9] and 18.1% (active) in [11]. For the same compound, the binding (% of control) in [12] is 109% (inactive). Moreover, the efflux inhibition (fraction of control) in assay [13] was -0.24 (inactive). Also, the differentiation response in assay [15] is 4.91% (inactive).
In the case of `COc1cccc(N2CC(O)=C(c3nc4ccccc4c(=O)[nH]3)C2=N)c1`, in assay [1], the percent of DMSO control GFP was 97.9% (inactive). In addition, the figures for the GFP response vs DMSO in assay [16] and in assay [3] were 130% (inactive) and 75.9% (inactive), respectively. Moreover, in [2], the percent response of DMSO control is 116% (inactive). Further, the double positive events in [5] stood at 58.4%. For the same compound, the vesicle binding response in assay [5] is 140% (inactive). Besides, the inhibition in assay [6] is 11.3% (inactive); in assay [10], 2.43% (inactive); in [14], 14% (inactive). In addition, in [7], the superoxide response (% of plate) is 106% (inactive). In addition, the aptamer binding inhibition in assay [8] was 5% (inactive). In addition, the response in assay [9] is 20.8% (inactive); in assay [11], 8.28% (inactive). Further, the binding (% of control) in assay [12] is 103% (inactive). In addition, the efflux inhibition (fraction of control) in assay [13] is -0.2 (inactive). Besides, the differentiation response in assay [15] is 2.46% (inactive).
In the case of `CCOC(=O)c1c(C)oc2cc(Br)c(OC(C)C(=O)OCC)cc12` (stereo not given), the percent of DMSO control GFP in [1] was 95% (inactive). Besides, the GFP response vs DMSO in [16] is 119% (inactive); in assay [3] it was 84.7% (inactive). For the same compound, the percent response of DMSO control in [2] was 102% (inactive). Moreover, the double positive events in assay [5] came out at 60.7%. In [5], the vesicle binding response was 238% (inactive). For the same compound, the inhibition is 2.58% (inactive) in [6], 1.62% (inactive) in assay [10] and 12% (inactive) in assay [14]. Further, the superoxide response (% of plate) in assay [7] is 93% (inactive). Further, the aptamer binding inhibition in [8] is 7% (inactive). For the same compound, the response in assay [9] was 4% (inactive); in assay [11], -3.94% (inactive). Besides, in assay [12], the binding (% of control) is 101% (inactive). The efflux inhibition (fraction of control) in assay [13] is -0.31 (inactive). In addition, in assay [15], the differentiation response is -1.64% (inactive).

The term inhibition denotes the relative decrease from the control value, in per cent.
